Measurements published in PubChem BioAssay (EPA / NIEHS).
Where “and” joins values, the source holds several entries; their conditions need not be identical. Equal entries are not always repeated. A structure can be active in one record and inactive in another. Calls of active or inactive are those of the source. How the source made its calls: active means hit-call score of the fitted dose curve at least 0.9, where 1 is the maximum; inactive means score below 0.9.

Tests used:
[1] = read-out: Interleukin-1 alpha (IL1a), IL1A (gene 3552); experiment: BSK_KF3CT_IL1a: BioMAP Diversity Plus: KF3CT Assay for Interleukin-1 alpha (IL1a) Biomarker Activity (AID 2283070); details: primary human keratinocytes with fibroblasts; actives raise or lower the signal
In short: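 Human keratinocyte plus foreskin fibroblast primary co-culture, sampled 24 h after chemical dosing. IL-1a measured by ELISA; responses fitted bidirectionally against DMSO baseline (negative control), so gain or loss of signal both count.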

[2] = read-out: TIMP metallopeptidase inhibitor 2 (TIMP2), TIMP2 (gene 7077); experiment: BSK_KF3CT_TIMP2: BioMAP Diversity Plus: KF3CT Assay for TIMP metallopeptidase inhibitor 2 (TIMP2) Biomarker Activity (AID 2283071); details: primary human keratinocytes with fibroblasts; actives raise or lower the signal
In short: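 Co-culture of human primary keratinocytes and foreskin fibroblasts, measured 24 h after chemical dosing. TIMP-2 quantified by ELISA and fitted in both directions relative to DMSO. Cytotoxicity checked in parallel cultures by SRB total-protein staining.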

[3] = read-out: C-C motif chemokine 2 (Homo sapiens) (UniProt P13500); experiment: BSK_KF3CT_MCP1: BioMAP Diversity Plus: KF3CT Assay for Monocyte Chemoattractant Protein 1 (MCP1/CCL2) Biomarker Activity (AID 2283073); details: primary human keratinocytes with fibroblasts; actives raise or lower the signal
In short: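 ELISA read-out of MCP-1, 24 h post-dose, in primary human skin keratinocytes co-cultured with fibroblasts. Parallel SRB staining monitors cytotoxicity; changes fitted both directions relative to DMSO.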

[4] = read-out: Matrix Metallopeptidase 9 (MMP9), MMP9 (gene 4318); experiment: BSK_KF3CT_MMP9: BioMAP Diversity Plus: KF3CT Assay for Matrix Metallopeptidase 9 (MMP9) Biomarker Activity (AID 2283074); details: primary human keratinocytes with fibroblasts; actives raise or lower the signal;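 on AC50: MMP9 protein level quantified by ELISA in the co-culture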
In short: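 Keratinocyte plus foreskin fibroblast human primary skin co-culture was dosed with chemical and MMP-9 was quantified by ELISA 24 h later. Bidirectional curve fitting used DMSO as negative control and activity baseline.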

[5] = read-out: urokinase plasminogen activator (uPA), PLAU (gene 5328); experiment: BSK_KF3CT_uPA: BioMAP Diversity Plus: KF3CT Assay for urokinase plasminogen activator (uPA) Biomarker Activity (AID 2283075); details: primary human keratinocytes with fibroblasts; actives raise or lower the signal
In short: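 Human keratinocyte plus foreskin fibroblast primary co-culture exposed to chemical for 24 h. uPA levels were quantified by ELISA, and activity was fitted bidirectionally against a DMSO negative-control baseline.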

CD40, CD40 (gene 958) = experiment: BSK_LPS_CD40: BioMAP Diversity Plus: LPS Assay for CD40 Biomarker Activity (AID 2283076); details: primary human HUVEC with PBMC; actives raise or lower the signal
In short: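 In the LPS system of human endothelial cells with peripheral blood mononuclear cells, CD40 levels were read by ELISA 24 h post-treatment. Signal changes in either direction were fitted against the DMSO baseline, with parallel SRB protein staining.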

[6] = read-out: E-selectin (Homo sapiens) (UniProt P16581); experiment: BSK_LPS_Eselectin: BioMAP Diversity Plus: LPS Assay for Eselectin Biomarker Activity (AID 2283077); details: primary human HUVEC with PBMC; actives raise or lower the signal
In short: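 E-selectin ELISA on LPS-stimulated endothelial cell/PBMC co-cultures, read 24 h post-treatment; gains and losses fitted against DMSO. Parallel SRB staining (0.1% SRB after 10% TCA fixation, 560 nm) flags overt cytotoxicity.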

[7] = read-out: Interleukin-8 (IL8), CXCL8 (gene 3576); experiment: BSK_LPS_IL8: BioMAP Diversity Plus: LPS Assay for Interleukin-8 (IL8) Biomarker Activity (AID 2283078); details: primary human HUVEC with PBMC; actives raise or lower the signal
In short: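 ELISA read-out of IL-8 after 24 h chemical treatment of LPS-activated endothelial/PBMC human primary co-cultures. Changes either up or down relative to DMSO; overt cytotoxicity checked by sulforhodamine B staining in parallel wells.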

[8] = BSK_LPS_SRB: Viability Assessment in the BioMAP Diversity Plus: LPS Assay (AID 2283079); details: primary human HUVEC with PBMC;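 further: total protein by sulforhodamine B absorbance as a cytotoxicity measure; measured one day after compound addition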
In short: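 SRB viability endpoint: cells fixed with 10% TCA, stained with 0.1% SRB, read at 560 nm, 24 h post-dose. HUVEC/PBMC co-culture; signal change in either direction scored relative to DMSO.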

Measured: AC50

Sequence of E-selectin (Homo sapiens) (P16581 whole entry, looked up): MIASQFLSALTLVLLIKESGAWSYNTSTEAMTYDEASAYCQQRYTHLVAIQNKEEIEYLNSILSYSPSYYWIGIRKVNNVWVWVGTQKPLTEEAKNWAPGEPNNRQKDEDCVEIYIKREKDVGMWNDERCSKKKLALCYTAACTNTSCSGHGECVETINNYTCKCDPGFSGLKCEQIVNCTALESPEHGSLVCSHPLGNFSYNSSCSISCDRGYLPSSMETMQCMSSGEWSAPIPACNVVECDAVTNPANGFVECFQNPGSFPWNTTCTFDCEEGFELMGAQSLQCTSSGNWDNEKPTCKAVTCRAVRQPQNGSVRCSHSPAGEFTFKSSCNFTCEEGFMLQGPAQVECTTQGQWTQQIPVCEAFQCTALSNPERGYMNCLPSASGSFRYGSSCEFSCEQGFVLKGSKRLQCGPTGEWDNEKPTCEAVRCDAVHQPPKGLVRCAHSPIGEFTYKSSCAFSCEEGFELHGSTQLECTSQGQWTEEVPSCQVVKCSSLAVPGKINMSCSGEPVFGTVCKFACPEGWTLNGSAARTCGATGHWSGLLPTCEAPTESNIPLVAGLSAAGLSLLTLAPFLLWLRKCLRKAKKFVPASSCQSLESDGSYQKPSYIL

O=C(O)C(F)(F)C(F)(F)C(F)(F)C(F)(F)C(F)(F)C(F)(F)C(F)(F)C(F)(F)C(F)(F)C(F)F
inactive: [2] | [6] | [7]
active: [1] 48.7 µM and 46.1 µM | [2] 42.2 µM | [3] 30 µM and 11.4 µM | [4] 16.2 µM and 12.5 µM | [5] 47.5 µM and 54.1 µM | CD40, CD40 (gene 958) 24.9 µM and 41.6 µM | [6] 58.3 µM | [7] 55 µM | [8] 46.9 µM and 55 µM

OCC(F)(F)C(F)(F)C(F)(F)C(F)(F)C(F)(F)C(F)F
not listed: CD40, CD40 (gene 958) | [8]
inactive: all other assays above

FC(F)(F)C(F)(F)C(F)(F)N(C(F)(F)C(F)(F)C(F)(F)F)C(F)(F)C(F)(F)C(F)(F)F
not listed: CD40, CD40 (gene 958) | [8]
inactive: all other assays above

FC(F)(F)C(F)(F)C(F)(F)C(F)(F)C(F)(F)CCI
inactive: all assays above

C=CC(=O)OCC(F)(F)C(F)(F)C(F)(F)C(F)(F)COC(=O)C=C
active: [1] 18.6 µM and 48.2 µM | [2] 25.7 µM and 33.3 µM | [3] 10.9 µM and 15.4 µM | [4] 30.9 µM and 21.6 µM | [5] 33.8 µM and 37 µM | CD40, CD40 (gene 958) 12.2 µM and 18.5 µM | [6] 17.3 µM and 17.6 µM | [7] 19.2 µM and 16.7 µM | [8] 45.3 µM and 43.4 µM

C=C(C)C(=O)OCCC(F)(F)C(F)(F)C(F)(F)C(F)(F)C(F)(C(F)(F)F)C(F)(F)F
not listed: CD40, CD40 (gene 958)
inactive: all other assays above

O=C(O)C(F)(OC(F)(F)C(F)(OC(F)(F)C(F)(OC(F)(F)C(F)(F)C(F)(F)F)C(F)(F)F)C(F)(F)F)C(F)(F)F (configuration not stated)
not listed: CD40, CD40 (gene 958) | [8]
inactive: all other assays above

CCO[Si](CCC(F)(F)C(F)(F)C(F)(F)C(F)(F)C(F)(F)C(F)(F)F)(OCC)OCC
not listed: CD40, CD40 (gene 958) | [8]
inactive: all other assays above

CCCCC(CC)COP(=O)(O)OCC(CC)CCCC (configuration not stated)
active: [2] 25.5 µM and 28.3 µM | [3] 31.2 µM and 20 µM | [4] 29.5 µM and 36.8 µM
inactive: all other assays above

FC1CC(F)(F)C(F)(F)C1(F)F (configuration not stated)
not listed: CD40, CD40 (gene 958)
inactive: all other assays above

FC(F)(F)C(F)(F)C(F)(F)C(F)(F)C(F)(F)C(F)(F)CC1CO1 (configuration not stated)
not listed: CD40, CD40 (gene 958) | [8]
inactive: all other assays above

OCCCC(F)(F)C(F)(F)C(F)(F)C(F)(F)C(F)(F)C(F)(F)C(F)(F)F
active: [1] 24 µM and 43.8 µM | [2] 14.7 µM and 37 µM | [3] 27.3 µM and 42.9 µM | [4] 20 µM and 45 µM | [5] 22.8 µM and 47.2 µM | [6] 50.6 µM and 43.6 µM | [7] 53.5 µM and 54.5 µM | [8] 54 µM and 46.2 µM

FC(F)(F)C(F)(F)C(F)(F)C(F)(F)C(F)(F)C(F)(F)C(F)(F)Br
not listed: CD40, CD40 (gene 958) | [8]
inactive: all other assays above

OCC(F)(F)C(F)(F)C(F)(F)C(F)(F)C(F)(F)C(F)(F)F
not listed: CD40, CD40 (gene 958)
inactive: all other assays above

O=S(=O)(OCCOC(F)(F)F)C(F)(F)F
not listed: CD40, CD40 (gene 958) | [8]
inactive: all other assays above

NC(=O)C(F)(F)C(F)(F)C(F)(F)C(F)(F)F
inactive: all assays above

OCC(F)(F)C(F)(F)C(F)(F)C(F)F
not listed: CD40, CD40 (gene 958)
inactive: all other assays above

CCCCCCCCC(F)(F)C(F)(F)C(F)(F)C(F)(F)C(F)(F)C(F)(F)F
not listed: CD40, CD40 (gene 958) | [8]
inactive: all other assays above

FC(F)(Br)C(F)(F)C(F)(F)C(F)(F)C(F)(F)C(F)(F)Br
inactive: all assays above

O=C(O)C(F)(F)C(F)(F)C(F)(F)C(F)(F)C(F)(F)C(F)(F)C(F)(F)C(F)(F)Cl
active: [1] 30 µM and 20.5 µM | [2] 53.9 µM and 52.6 µM | [3] 49.4 µM and 55.1 µM | [4] 37.5 µM and 40.3 µM | [5] 47.8 µM and 47.2 µM | [6] 30 µM | [7] 5.95 µM and 40.1 µM
inactive: [6]

FC(F)(F)C(F)(F)C(F)(F)C(F)(F)C(F)(F)C(F)(F)C(F)(F)C(F)(F)CCS
not listed: CD40, CD40 (gene 958)
inactive: all other assays above

O=C(O)C(F)(F)C(F)(F)C(F)(F)F
not listed: CD40, CD40 (gene 958)
inactive: all other assays above

FC(F)(F)C(F)(F)C(F)(F)C(F)(F)C(F)(F)C(F)(F)CCS
not listed: CD40, CD40 (gene 958) | [8]
inactive: all other assays above

COC(=O)CCC(F)(F)C(F)(F)C(F)(F)C(F)(F)F
inactive: all assays above

O=S(=O)(O)C(F)(F)C(F)(F)C(F)(F)C(F)(F)C(F)(F)C(F)(F)C(F)(F)F
not listed: CD40, CD40 (gene 958) | [8]
inactive: all other assays above

FC(F)(F)C(F)(F)CNCC(F)(F)C(F)(F)F
inactive: all assays above

O=C(O)C(F)(F)C(F)(F)C(F)F
not listed: CD40, CD40 (gene 958)
inactive: all other assays above

C=C(C)C(=O)OCC(F)(F)C(F)(F)C(F)(F)F
not listed: CD40, CD40 (gene 958)
inactive: all other assays above

O=S(=O)(OCC(F)F)C(F)(F)F
inactive: all assays above

N=C(N)C(F)(F)C(F)(F)C(F)(F)C(F)(F)C(F)(F)C(F)(F)C(F)(F)F
active: [7] 46.8 µM
inactive: [1] | [2] | [3] | [4] | [5] | [6] | [7]

OCCCC(F)(F)C(F)(F)C(F)(F)F
inactive: all assays above

FC(F)(F)C(F)(F)C(F)(F)CI
active: [7] 1.84 µM
inactive: [1] | [2] | [3] | [4] | [5] | [6] | [7] | [8]

FC(F)(I)C(F)(F)C(F)(F)C(F)(F)I
active: [1] 53.2 µM and 47.2 µM and 47.7 µM | [2] 54.2 µM and 46.7 µM and 53.1 µM | [3] 50.9 µM and 46.8 µM and 48.7 µM | [4] 52 µM and 51.2 µM and 45.8 µM | [5] 49.5 µM and 45.8 µM and 54 µM
inactive: CD40, CD40 (gene 958) | [6] | [7] | [8]

FC(F)(F)C(F)(F)C(F)(F)C(F)(F)C(F)(F)C(F)(F)C(F)(F)C(F)(F)F
inactive: all assays above

C=CC(F)(F)C(F)(F)C(F)(F)C(F)(F)C(F)(F)C(F)(F)C(F)(F)C(F)(F)F
not listed: CD40, CD40 (gene 958) | [8]
inactive: all other assays above

O=C(O)C(F)(F)C(F)(F)OC(F)(F)F
inactive: all assays above

O=C(O)C(F)(F)C(F)(F)C(F)(F)C(F)(F)C(F)(F)C(F)(F)C(F)(F)C(F)(F)C(F)(F)C(F)(F)C(F)(F)C(F)(F)F
active: [1] 4.28 µM and 3.91 µM
not listed: CD40, CD40 (gene 958)
inactive: all other assays above
